These results are taken from PubChem BioAssay.

Structures are written as SMILES. Active and inactive are the calls of the source.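 The calls were made as follows, unless noted: active = fluorescence slope higher than the sample average by over 3 SD (cut at about -0.22 in these data, passing the limit was not always enough); inactive = the rest.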

The nature of assay [1]: inhibitors of TNFa-induced NFkB p65 translocation, primary screen, imaging, HUVEC, MLSMR starter and 10KST1 sets (AID 438;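 active = inhibition above 20% together with a positive visual image hit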;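 also: compound added about 3h40 before a 20 min TNFalpha stimulation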;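 as to inhibition: signal is the nuclear over cytoplasmic p65 intensity ratio per well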). To be noted: HUVEC TNFa-induced p65 nuclear translocation; cell count: measured here: nuclei count (cytotoxicity indicator), at 2.08 µM; inhibition: at 2 µM, stronger effect = higher value, 0% TNFa-plus-vehicle, 100% no-TNFa wells.
Assay [2] can be described thus: reduction of polyQ htt aggregates in cells – imaging, exon1htt(103Q)mCFP cells, high-content imaging, primary screen (AID 483;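 active = visual image review flags a hit and inhibition of aggregation exceeds 20%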;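 also: compound exposure lasted 3 days before fixation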;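 as to nuclei count: percent of the per-plate median nuclei count of sample wells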). To be noted: exon1htt(103Q)mCFP cell line, aggregate imaging, at 2 µM; inhibition of aggregation: stronger effect = higher value; nuclei count: measured here: cell count, toxicity.
Assay [3] is described as follows: endothelial E-selectin expression blockers – imaging, HUVEC, immunofluorescence, MLSMR starter and 10KST1 sets, primary screen (AID 487;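 active = visually confirmed hit in the image check and inhibition above 20%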;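 as to inhibition: signal is fraction of cell area covered by stained E-selectin grains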;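 as to nuclei count: 100% = median nuclei count of all wells on the same plate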). The following applies: HUVEC TNFalpha-induced E-selectin immunofluorescence imaging, at 2 µM; inhibition: stronger effect = higher value; nuclei count: measured here: cell number, toxicity.
Assay [4] addresses Voltage-gated potassium channel subunit beta-2 (Rattus norvegicus) (UniProt P62483). Put plainly: inhibitors of rat Kvbeta2 reductase activity – biochemical, NADPH fluorescence, primary screen (AID 622).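 Also: slope of raw intensity against log time taken from 70 to 1610 s.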 The following applies: recombinant KvBeta, 4-cyanobenzaldehyde reduction, at 10 µM, stronger effect = higher value.
The target is the same in assay [5]. Put plainly: enhancers of rat Kvbeta2 NADPH turnover – biochemical, NADPH fluorescence, primary screen (AID 623;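 active = NADPH fluorescence slope more negative than the mean of all samples by about 3 SD, 99.7% confidence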;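 also: fluorescence intensity change per second fitted from 20 to 320 s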). To be noted: Recombinant KvBeta, NADPH fluorescence decrease slope, 10 min; at 10 µM; stronger effect = lower value.
The target in assay [6] is Alpha-2C adrenergic receptor (Homo sapiens) (UniProt P18825). Description: compounds altering alpha2C-coupled GIRK flux – cell-based, HEK293 alpha2C/GIRK1/2, thallium flux, primary screen (AID 624;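 active = fluorescence slope after compound addition differing from the mean of all screened samples at 99.7% confidence, in either direction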;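 also: slope of fluorescence ratio to pre-addition baseline per second over 15 to 24 s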). The following applies: thallium flux BTC fluorescence, at 10 µM, actives lie on both sides.
The nature of assay [7]: blockers of RIG-like receptor reporter activation – cell-based, Sendai virus stimulus, luciferase, 10K MLSCN set, TLR/RLR signaling modifier project, primary screen (AID 602276;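 active = inhibition at or above 50% at 10 µM; inactive = inhibition below 50%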;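 also: firefly luciferase from ISG56 promoter only with Renilla not read in this screen; 0% = Sendai virus plus DMSO and 100% = medium plus DMSO without virus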). The following applies: HEK293 RL24 IRF3 luciferase reporter, at 10 µM, stronger effect = higher value. On the technique in general: A reporter such as luciferase makes a cellular process visible.
Assay [8] can be described thus: TLR3 IRF3 reporter activation blockers – cell-based, poly I:C stimulus, luciferase, 10K MLSCN set, primary screen (AID 602277;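 active = inhibition of the reporter signal at or above 50%; inactive = inhibition below 50%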). The following applies: HEK293-TLR3 RL24 IRF3 luciferase reporter, at 10 µM, stronger effect = higher value.

Voltage-gated potassium channel subunit beta-2 (Rattus norvegicus), sequence (P62483 whole entry, looked up): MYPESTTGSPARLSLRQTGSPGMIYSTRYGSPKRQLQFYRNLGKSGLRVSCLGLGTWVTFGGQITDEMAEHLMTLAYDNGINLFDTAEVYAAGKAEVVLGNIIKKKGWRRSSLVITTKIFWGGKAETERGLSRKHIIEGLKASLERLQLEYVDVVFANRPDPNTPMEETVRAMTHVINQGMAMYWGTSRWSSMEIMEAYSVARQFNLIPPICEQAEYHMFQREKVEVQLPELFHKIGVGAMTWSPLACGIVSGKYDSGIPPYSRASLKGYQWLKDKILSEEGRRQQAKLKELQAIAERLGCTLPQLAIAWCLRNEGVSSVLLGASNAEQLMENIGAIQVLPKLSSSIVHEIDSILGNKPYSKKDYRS
Alpha-2C adrenergic receptor (Homo sapiens), sequence (P18825 whole entry, looked up): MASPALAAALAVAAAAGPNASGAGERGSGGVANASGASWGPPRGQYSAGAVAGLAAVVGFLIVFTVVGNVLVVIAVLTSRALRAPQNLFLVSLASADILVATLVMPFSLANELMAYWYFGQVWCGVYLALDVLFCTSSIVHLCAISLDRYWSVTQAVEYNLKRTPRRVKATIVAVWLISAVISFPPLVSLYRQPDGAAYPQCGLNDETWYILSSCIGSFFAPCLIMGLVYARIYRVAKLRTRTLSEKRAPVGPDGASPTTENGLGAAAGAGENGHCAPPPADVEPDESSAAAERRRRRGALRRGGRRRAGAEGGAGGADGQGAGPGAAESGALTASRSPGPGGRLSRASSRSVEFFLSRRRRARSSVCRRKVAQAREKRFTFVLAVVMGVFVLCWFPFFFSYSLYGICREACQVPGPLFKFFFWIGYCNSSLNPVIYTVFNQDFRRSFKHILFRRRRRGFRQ

One may read the inhibition as the change of the read-out against control, counted positive when it falls. Regarding `CC(C)(CSc1nncn1N)NS(=O)(=O)c1ccc(Cl)cc1`, the cell count in assay [1] is 690. The inhibition is -4.4% (inactive) in assay [1], -17.3% (inactive) in assay [3], -0.22% (inactive) in assay [7] and 4% (inactive) in assay [8]. Moreover, the inhibition of aggregation in assay [2] is 11.7% (inactive). Further, the nuclei count in assay [2] came to 58.2%; in assay [3], 108%. Also, in assay [4], the fluorescence slope is -0.447 (inactive). For the same compound, in assay [5], the NADPH fluorescence slope was -4.4e-05 (inactive). Further, the slope in assay [6] was 0.00436 (inactive).
In the case of `COc1ccc(Cc2noc(-c3ccc(C)cc3)n2)cc1`, the cell count in assay [1] came out at 488. The inhibition in assay [1] is 12.1% (inactive); in assay [3] it was -304% (inactive); in assay [7] it was -38% (inactive); in assay [8] it was -135% (inactive). Further, in assay [2], the inhibition of aggregation was -0.3% (inactive). In addition, the nuclei count in assay [2] stood at 104%; in assay [3], 138%. Besides, the fluorescence slope in assay [4] was -0.366 (inactive). Also, the NADPH fluorescence slope in assay [5] was 3.7e-05 (inactive). Also, the slope in assay [6] is 0.00509 (inactive).
On to `CCOC(=O)CSc1nc2sc(C)c(C)c2c(=O)n1C`, for which, in assay [1], the cell count turned out to be 259. Moreover, the inhibition was 12.5% (inactive) in assay [1], 8.8% (inactive) in assay [3], 11% (inactive) in assay [7] and 26% (inactive) in assay [8]. Also, the inhibition of aggregation in assay [2] was 25.6% (inactive). Moreover, the nuclei count in assay [2] came out at 76.8%; in assay [3], 113%. In addition, in assay [4], the fluorescence slope is -0.36 (inactive). The NADPH fluorescence slope in assay [5] was 1.9e-05 (inactive). In assay [6], the slope is 0.00254 (inactive).
Regarding `CCn1c(SCC(=O)NC)nnc1C(C)C`, in assay [1], the cell count was 718. The inhibition is -11.9% (inactive) in assay [1], -17.9% (inactive) in assay [3], 12.7% (inactive) in assay [7] and 0.106% (inactive) in assay [8]. Besides, in assay [2], the inhibition of aggregation is -4.5% (inactive). Also, the nuclei count was 99.7% in assay [2] and 104% in assay [3]. The fluorescence slope in assay [4] is -0.307 (inactive). In addition, the NADPH fluorescence slope in assay [5] was -5.6e-05 (inactive). Moreover, the slope in assay [6] is 0.0053 (inactive).
As to `CC(=O)Nc1sc2c(c1CN1CCN(c3ccccn3)CC1)CCCC2`, the cell count in assay [1] is 698. Moreover, the inhibition in assay [1] is -14.6% (inactive); in assay [3], 54.3% (active); in assay [7], 6.55% (inactive); in assay [8], 12.4% (inactive). Also, the inhibition of aggregation in assay [2] is 5.2% (inactive). Also, the results for the nuclei count in assay [2] and in assay [3] were 95.6% and 95.3%, respectively. Besides, the fluorescence slope in assay [4] is -0.517 (inactive). The NADPH fluorescence slope in assay [5] was -3.7e-05 (inactive). Also, in assay [6], the slope is 0.00435 (inactive).
With `Cc1ccc(-c2ccc(=O)n(CC(=O)NCCCN3CCCCC3C)n2)cc1` (centres undefined), the cell count in assay [1] was 397. The inhibition in assay [1] is 5% (inactive); in assay [3], 14.8% (inactive); in assay [7], 11.3% (inactive); in assay [8], 21.8% (inactive). Further, the inhibition of aggregation in assay [2] is 3% (inactive). The figures for the nuclei count in assay [2] and in assay [3] were 98.2% and 96%, respectively. Also, in assay [4], the fluorescence slope is -0.497 (inactive). The NADPH fluorescence slope in assay [5] is -1.9e-05 (inactive). The slope in assay [6] is 0.0058 (inactive).
As to `CC1NC2(C(=O)N(Cc3ccccc3)c3ccccc32)C2C(=O)N(c3ccccc3)C(=O)C12` (centres undefined), in assay [1], the cell count is 643. Besides, the inhibition was -5.3% (inactive) in assay [1], -33.8% (inactive) in assay [3], 4.63% (inactive) in assay [7] and 26% (inactive) in assay [8]. Further, the inhibition of aggregation in assay [2] was 2.9% (inactive). For the same compound, the nuclei count in assay [2] was found to be 113%; in assay [3], 109%. Moreover, the fluorescence slope in assay [4] was -0.567 (inactive). In addition, the NADPH fluorescence slope in assay [5] is -5.5e-05 (inactive). Further, in assay [6], the slope was 0.0066 (inactive).
On to `O=C(O)C1CC=CCC1C(=O)Nc1ccc(S(=O)(=O)N2CCCc3ccccc32)cc1` (centres undefined), for which the cell count in assay [1] was 335. The inhibition in assay [1] is -7.5% (inactive); in assay [3] it was -43.1% (inactive); in assay [7], 46% (inactive); in assay [8] it was -62.7% (inactive). For the same compound, the inhibition of aggregation in assay [2] was -17.2% (inactive). Further, the nuclei count came out at 92.3% in assay [2] and 126% in assay [3]. Further, the fluorescence slope in assay [4] was -0.599 (inactive). For the same compound, the NADPH fluorescence slope in assay [5] was -3.1e-05 (inactive). In addition, the slope in assay [6] was 0.00437 (inactive).
For the compound `CCOC(=O)c1ccc(NC(=O)Nc2ccn(C)n2)cc1`, in assay [1], the cell count was determined as 354. Besides, the inhibition in assay [1] was 8.8% (inactive); in assay [3], -23.7% (inactive); in assay [7], -16.4% (inactive); in assay [8] it was -66.8% (inactive). Further, the inhibition of aggregation in assay [2] is 11.9% (inactive). Moreover, the nuclei count in assay [2] turned out to be 110%; in assay [3], 100%. Further, the fluorescence slope in assay [4] is -0.383 (inactive). Besides, the NADPH fluorescence slope in assay [5] was -2.9e-05 (inactive). Moreover, in assay [6], the slope is 0.00615 (inactive).
As to `Cc1noc(C)c1S(=O)(=O)N1CCCC(C(=O)NCCc2ccc(Cl)cc2)C1` (centres undefined), the cell count in assay [1] stood at 402. For the same compound, the inhibition in assay [1] was 7.3% (inactive); in assay [3] it was -78.1% (inactive); in assay [7] it was 11.6% (inactive); in assay [8], 7.58% (inactive). Moreover, in assay [2], the inhibition of aggregation was -8.8% (inactive). Besides, the results for the nuclei count in assay [2] and in assay [3] were 107% and 106%, respectively. In assay [4], the fluorescence slope is -0.471 (inactive). The NADPH fluorescence slope in assay [5] was -0.000191 (inactive). In assay [6], the slope is 0.00592 (inactive).
As for `Cn1nc(CC(=O)Nc2ccc(N3CCN(C(=O)OC(C)(C)C)CC3)cc2)c2ccccc2c1=O`, in assay [1], the cell count came to 639. Moreover, the inhibition in assay [1] was -32.6% (inactive); in assay [3], -34.7% (inactive); in assay [7], -10.5% (inactive); in assay [8], -50.4% (inactive). Further, the inhibition of aggregation in assay [2] was -11.8% (inactive). In addition, the nuclei count in assay [2] amounted to 91.2%; in assay [3] it was 99%. The fluorescence slope in assay [4] was -0.493 (inactive). In assay [5], the NADPH fluorescence slope was 8.9e-05 (inactive). The slope in assay [6] is 0.00619 (inactive).
For the compound `CS(=O)(=O)N(Cc1ccco1)CC(O)Cn1c2ccccc2c2ccccc21` (centres undefined), the cell count in assay [1] turned out to be 314. The inhibition in assay [1] was 3.3% (inactive); in assay [3], -16.4% (inactive); in assay [7], 13.7% (inactive); in assay [8], 35.1% (inactive). Besides, the inhibition of aggregation in assay [2] was 3.9% (inactive). For the same compound, the nuclei count was 103% in assay [2] and 97.9% in assay [3]. Also, in assay [4], the fluorescence slope was -0.388 (inactive). In addition, in assay [5], the NADPH fluorescence slope is 1.5e-05 (inactive). Further, in assay [6], the slope was 0.00353 (inactive).
Consider `CC(=O)C1=C(C)NC(C)=C(C(C)=O)C1c1cccs1`, for which, in assay [1], the cell count stood at 466. Also, the inhibition in assay [1] is 3.5% (inactive); in assay [3], 28.1% (inactive); in assay [7], 1.28% (inactive); in assay [8], 39.4% (inactive). The inhibition of aggregation in assay [2] was -5.6% (inactive). The results for the nuclei count in assay [2] and in assay [3] were 103% and 108%, respectively. Moreover, the fluorescence slope in assay [4] was -0.369 (inactive). Further, the NADPH fluorescence slope in assay [5] was 2.7e-05 (inactive). Besides, the slope in assay [6] was 0.00356 (inactive).
Regarding `O=C(c1ccc(CSCc2ccccc2F)o1)N1CCN(c2ccc(N3CCOCC3)nn2)CC1`, in assay [1], the cell count is 504. For the same compound, the inhibition in assay [1] is -13.1% (inactive); in assay [3] it was -7.9% (inactive); in assay [7], 4.73% (inactive); in assay [8], 15.4% (inactive). Also, in assay [2], the inhibition of aggregation is 40.2% (inactive). In addition, the figures for the nuclei count in assay [2] and in assay [3] were 79.3% and 101%, respectively. In addition, the fluorescence slope in assay [4] was -0.435 (inactive). Besides, in assay [5], the NADPH fluorescence slope was -1.8e-06 (inactive). Moreover, in assay [6], the slope was 0.00478 (inactive).
